About 2,000 (36%) of roughly 5,500 compounds were called active. About 18% were inconclusive and are not listed. Rule as the data show it: active = normalized growth mostly below about 0.91 (no sharp cut-off); inconclusive = no clear call, values can overlap the other calls; inactive = mostly above about 0.92. Some of the results follow.
Experiment: chemical genetic growth profiling, strain panel (AID 1159580);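 also: tested at 20 µM; growth read once vehicle control cultures reached saturation at 30 °C; 1 = growth at the plate median or of vehicle wells; lower values mean less growth of the strain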
Conditions: S. cerevisiae deletion strains, growth OD

Measured: normalized growth

NC/C=C/C(=O)O
inactive: locus YAL013W, strain DEP1, hits give low values 1.02 | locus YAL021C, strain ccr4, hits give low values 0.968 | locus YAL026C, strain drs2, hits give low values 0.997 | locus YAL030W, strain snc1, hits give low values 1 | locus YAL040C, strain CLN3, hits give low values 0.998 | locus YBL061C, strain skt5, hits give low values 1.01 | locus YBR009C, strain hhf1, hits give low values 1.01 | locus YBR021W, strain FUR4, hits give low values 1.01 | locus YBR023C, strain chs3, hits give low values 1 | locus YBR171W, strain sec66, hits give low values 0.985 | locus YBR229C, strain ROT2, hits give low values 1.01 | locus YBR231C, strain swc5, hits give low values 1.02 | locus YBR279W, strain paf1, hits give low values 1.01 | locus YCL011C, strain gbp2, hits give low values 0.983 | locus YCL016C, strain dcc1, hits give low values 1.01 | locus YCL029C, strain bik1, hits give low values 1.02 | locus YCL061C, strain MRC1 (second series), hits give low values 1 | locus YCL061C, strain MRC1, hits give low values 0.987 | locus YCL069W, strain vba3, hits give low values 0.992 | locus YCR088W, strain abp1, hits give low values 0.986 | locus YDL005C, strain med2, hits give low values 1.01 | locus YDL035C, strain GPR1, hits give low values 1.04 | locus YDL040C, strain nat1, hits give low values 1 | locus YDL074C, strain BRE1, hits give low values 0.986 | locus YDL101C, strain DUN1, hits give low values 1 | locus YDL134C, strain PPH21, hits give low values 1.01 | locus YDL185W, strain tfp1, hits give low values 1.02 | locus YDL192W, strain arf1, hits give low values 1.01 | locus YDR001C, strain nth1, hits give low values 0.987 | locus YDR069C, strain doa4, hits give low values 1.03 | locus YDR101C, strain arx1, hits give low values 1.02 | locus YDR137W, strain rgp1, hits give low values 1.01 | locus YDR150W, strain NUM1, hits give low values 1.01 | locus YDR159W, strain sac3, hits give low values 1.02 | locus YDR162C, strain NBP2, hits give low values 0.986 | locus YDR195W, strain ref2 1.01 | locus YDR297W, strain sur2, hits give low values 1.01 | locus YDR318W, strain mcm21, hits give low values 1.05 | locus YDR334W, strain swr1, hits give low values 1 | locus YDR335W, strain msn5, hits give low values 1.01 | locus YDR363W, strain ESC2, hits give low values 0.999 | locus YDR388W, hits give low values 1.01 | locus YDR392W, strain spt3, hits give low values 0.965 | locus YDR502C, strain sam2, hits give low values 0.999 | locus YEL003W, strain gim4, hits give low values 0.99 | locus YEL037C, strain rad23, hits give low values 0.982 | locus YEL061C, strain CIN8 (second series), hits give low values 0.99 | locus YEL061C, strain CIN8, hits give low values 1.01 | locus YER002W, strain NOP16, hits give low values 0.975 | locus YER015W, strain faa2, hits give low values 1.01 | locus YER016W, strain bim1, hits give low values 1.02 | locus YER110C, hits give low values 1.02 | locus YER111C, strain swi4, hits give low values 0.98 | locus YER155C, strain BEM2 (second series), hits give low values 1.01 | locus YER155C, strain BEM2, hits give low values 0.999 | locus YER167W, strain BCK2, hits give low values 1.05 | locus YFR010W, strain ubp6, hits give low values 1.01 | locus YGL078C, strain dbp3, hits give low values 0.994 | locus YGL086W, strain mad1, hits give low values 1.04 | locus YGL167C, strain pmr1, hits give low values 1.01 | locus YGL173C, strain kem1, hits give low values 1.01 | locus YGL227W, strain vid30, hits give low values 0.988 | locus YGL240W, strain doc1, hits give low values 1.02 | locus YGL248W, strain PDE1, hits give low values 1.01 | locus YGL253W, strain hxk2, hits give low values 1 | locus YGR078C, strain PAC10, hits give low values 1.01 | locus YGR135W, strain pre9, hits give low values 0.996 | locus YGR229C, strain SMI1, hits give low values 1.01 | locus YGR252W, strain gcn5, hits give low values 1.03 | locus YHR013C, strain ard1, hits give low values 0.999 | locus YHR027C, strain rpn1, hits give low values 1.01 | locus YHR030C, strain SLT2, hits give low values 1.01 | locus YHR079C, strain IRE1 (second series), hits give low values 1.01 | locus YHR094C, strain hxt1, hits give low values 1.01 | locus YHR129C, strain ARP1, hits give low values 1.02 | locus YHR142W, strain chs7, hits give low values 0.975 | locus YHR200W, strain rpn10, hits give low values 1.02 | locus YIL066C, strain RNR3, hits give low values 1.02 | locus YIL073C, strain SPO22, hits give low values 1.13 | locus YIL125W, strain kgd1, hits give low values 1.01 | locus YIR030C, strain dcg1, hits give low values 1.02 | locus YJL092W, strain hpr5, hits give low values 0.984 | locus YJL095W, strain BCK1 (second series), hits give low values 1.01 | locus YJL095W, strain BCK1, hits give low values 1.03 | locus YJL115W, strain asf1, hits give low values 0.994 | locus YJL129C, strain trk1, hits give low values 0.994 | locus YJL134W, strain LCB3, hits give low values 1.01 | locus YJL154C, strain vps35, hits give low values 0.987 | locus YJL164C, strain tpk1, hits give low values 0.989 | locus YJL166W, strain qcr8, hits give low values 1.02 | locus YJL168C, strain set2, hits give low values 1 | locus YJL187C, strain SWE1 (second series), hits give low values 1.01 | locus YJL187C, strain SWE1, hits give low values 1.02
